Holding throughout (experiment): NCI-60 one-dose screen, 48 h (100 = growth as untreated, 0 = no growth, -100 = all killed)
In one assay the test system is SK-MEL-2 melanoma. The conditions noted are these: 10 µM unless noted.
The next assay has as its system EKVX NSCLC. The conditions noted are these: 10 µM unless noted.
For the next assay, the system named is SN12C renal. The conditions noted are these: 10 µM unless noted.
For the next assay, the system named is UO-31 renal. The conditions noted are these: 10 µM unless noted.
The next assay relates to TK-10 renal. The conditions noted are these: 10 µM unless noted.
The subject of another assay is ACHN renal. The conditions noted are these: 10 µM unless noted.
The test system of the next assay is CAKI-1 renal. The conditions noted are these: 10 µM unless noted.
The subject of a further assay is A498 renal. The conditions noted are these: 10 µM unless noted.
The subject of the next assay is CCRF-CEM leukemia. The conditions noted are these: 10 µM unless noted.
The test system of another assay is MOLT-4 leukemia. The conditions noted are these: 10 µM unless noted.
The next assay concerns SR leukemia. The conditions noted are these: 10 µM unless noted.
The test system of another assay is RPMI-8226 leukemia. The conditions noted are these: 10 µM unless noted.
A further assay relates to OVCAR-8 ovarian. The conditions noted are these: 10 µM unless noted.
The subject of a further assay is OVCAR-5 ovarian. The conditions noted are these: 10 µM unless noted.
Another assay relates to OVCAR-4 ovarian. The conditions noted are these: 10 µM.
In the next assay the test system is SK-OV-3 ovarian. The conditions noted are these: 10 µM unless noted.
Another assay concerns IGROV1 ovarian. The conditions noted are these: 10 µM unless noted.
The subject of a further assay is OVCAR-3 ovarian. The conditions noted are these: 10 µM unless noted.
In the next assay the test system is NCI/ADR-RES ovarian. The conditions noted are these: 10 µM unless noted.
The next assay concerns HS 578T breast. The conditions noted are these: 10 µM unless noted.

About 83,000 compounds went through this panel and 20% of them were active in at least one assay; those are over-represented in the sample as a whole.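 Note: values are percent growth. 100 is the growth of untreated cells, values between 100 and 0 indicate rising inhibition; between -100 and 0 indicates cell death.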 A number with no mark means an inactive call. Calls of active or inactive are those of the source. Rule for the calls: active = growth percent below 10; inactive = the rest.

For the molecule `COc1cc(OC)c(/C=C/C(=O)c2c(N)cc(OC)cc2OC)c(OC)c1`, the growth in the assay with SK-MEL-2 melanoma was 12.4%; with EKVX NSCLC, 49.3%; in the assay with SN12C renal, 37%; with UO-31 renal, 43.7%; in the assay with TK-10 renal, 44.3%; in the assay with ACHN renal it was 36.6%. Moreover, the growth was 12.3% in the assay with CAKI-1 renal; -11.4% (active) in the assay on A498 renal; 12.3% in the assay on CCRF-CEM leukemia; 35.8% in the assay with MOLT-4 leukemia; 29.2% in the assay with SR leukemia; 13.5% in the assay on RPMI-8226 leukemia. In addition, the growth in the assay on OVCAR-8 ovarian was 19.9%; in the assay with OVCAR-5 ovarian, 29.7%; with OVCAR-4 ovarian, 80.1%; in the assay on SK-OV-3 ovarian, 5.56% (active); in the assay with IGROV1 ovarian, 32.5%; in the assay on OVCAR-3 ovarian it was -45.5% (active). The growth with NCI/ADR-RES ovarian is -16.2% (active).

As for `COc1cc(C)cc2oc3oc(=O)c(-c4nc5ccccc5s4)cc3c(=O)c12`, the growth in the assay with SK-MEL-2 melanoma was 113%; in the assay with EKVX NSCLC it was 105%; in the assay on SN12C renal, 98.4%; with UO-31 renal it was 74.6%; in the assay with TK-10 renal, 101%; in the assay on ACHN renal, 100%. For the same molecule, the growth is 91.8% with CAKI-1 renal; 85.1% in the assay on A498 renal; 107% with CCRF-CEM leukemia; 106% in the assay on MOLT-4 leukemia; 105% with SR leukemia; 94.1% with RPMI-8226 leukemia. Besides, the growth in the assay with OVCAR-8 ovarian is 86.4%; with OVCAR-5 ovarian it was 89.7%; with OVCAR-4 ovarian, 96.7%; with SK-OV-3 ovarian, 111%; in the assay on IGROV1 ovarian, 83.2%; in the assay with OVCAR-3 ovarian, 85.3%. Also, the growth in the assay on NCI/ADR-RES ovarian is 94.4%.

With `C=C1C(=O)O[C@H]2[C@H]1CC/C(COC(=O)NCc1ccc(Cn3c(=O)sn(-c4ccc(Cl)cc4)c3=O)cc1)=C\CC[C@@]1(C)O[C@@H]21`, the growth is 88.2% in the assay on SK-MEL-2 melanoma; 99.6% with EKVX NSCLC; 70.4% in the assay with SN12C renal; 57.7% in the assay on UO-31 renal; 45% in the assay with TK-10 renal; 65.5% in the assay on ACHN renal. Moreover, the growth was 61% with CAKI-1 renal; 107% in the assay with A498 renal; 0.529% (active) in the assay on CCRF-CEM leukemia; 23.2% in the assay with MOLT-4 leukemia; 72.3% in the assay with SR leukemia; 4.32% (active) in the assay with RPMI-8226 leukemia. Further, the growth in the assay on OVCAR-8 ovarian was 84%; with OVCAR-5 ovarian, 93.2%; in the assay on OVCAR-4 ovarian, 54.2%; in the assay on SK-OV-3 ovarian, 107%; in the assay on IGROV1 ovarian, 54.4%; with HS 578T breast, 106%. In addition, the growth with NCI/ADR-RES ovarian is 102%.

As for `COc1cc2c(cc1OCCCCCOc1ccc(-n3c(C)nc4ccccc4c3=O)cc1)N=C[C@@H]1CCCN1C2=O`, the growth was -8.38% (active) with SK-MEL-2 melanoma; -26.5% (active) in the assay with EKVX NSCLC; 12.7% in the assay with SN12C renal; 2.91% (active) in the assay with UO-31 renal; -28.2% (active) in the assay on TK-10 renal; 9.23% (active) with ACHN renal. For the same molecule, the growth in the assay on CAKI-1 renal was 4.3% (active); in the assay with A498 renal, -71.9% (active); in the assay with CCRF-CEM leukemia, -38.3% (active); in the assay on MOLT-4 leukemia it was -31.2% (active); in the assay with SR leukemia, -25.4% (active); in the assay on RPMI-8226 leukemia it was -35% (active). In addition, the growth in the assay on OVCAR-8 ovarian is 9.85% (active); in the assay with OVCAR-5 ovarian, 10.5%; with OVCAR-4 ovarian, -27.8% (active); with SK-OV-3 ovarian, -0.258% (active); with IGROV1 ovarian, -28.7% (active); in the assay on OVCAR-3 ovarian it was -15.8% (active). In addition, the growth in the assay with NCI/ADR-RES ovarian is -14.6% (active).

For `O=C(Nc1cccc(C2=NCCN2)c1)c1cccc(C(=O)Nc2cccc(C3=NCCN3)c2)c1`, the growth was 103% with SK-MEL-2 melanoma; 88.6% in the assay on EKVX NSCLC; 95.7% in the assay with SN12C renal; 84.5% with UO-31 renal; 89.3% in the assay on TK-10 renal; 101% with ACHN renal. In addition, the growth was 92.6% in the assay on CAKI-1 renal; 111% with A498 renal; 104% in the assay on CCRF-CEM leukemia; 100% in the assay with MOLT-4 leukemia; 92.3% in the assay on SR leukemia; 94.3% in the assay on RPMI-8226 leukemia. The growth with OVCAR-8 ovarian was 101%; in the assay on OVCAR-5 ovarian, 95.7%; in the assay with OVCAR-4 ovarian, 94.7%; in the assay on SK-OV-3 ovarian it was 104%; in the assay on IGROV1 ovarian, 99.1%; in the assay on HS 578T breast, 98.4%. In the assay on NCI/ADR-RES ovarian, the growth was 98.8%.

Regarding `O=C(Nc1ccc(F)cc1)c1ccccc1`, the growth with SK-MEL-2 melanoma is 106%; with EKVX NSCLC it was 101%; in the assay on SN12C renal, 102%; in the assay with UO-31 renal it was 94.3%; with TK-10 renal, 95.7%; in the assay with ACHN renal, 101%. For the same molecule, the growth with CAKI-1 renal was 91.6%; in the assay on A498 renal, 92.4%; in the assay on CCRF-CEM leukemia, 100%; in the assay with MOLT-4 leukemia it was 97.8%; in the assay with SR leukemia, 88.8%; in the assay with RPMI-8226 leukemia it was 102%. The growth is 105% with OVCAR-8 ovarian; 105% in the assay on OVCAR-5 ovarian; 100% in the assay with OVCAR-4 ovarian; 112% in the assay on SK-OV-3 ovarian; 110% with IGROV1 ovarian; 107% in the assay on HS 578T breast. The growth with NCI/ADR-RES ovarian is 98.9%.

With `Cc1cc(-c2ccc(N=Nc3c(S(=O)(=O)O)cc4cc(S(=O)(=O)O)cc(N)c4c3O)c(C)c2)ccc1N=Nc1cc(S(=O)(=O)O)c2ccccc2c1O`, the growth was 111% in the assay on SK-MEL-2 melanoma; 81.1% in the assay with EKVX NSCLC; 98.1% in the assay on SN12C renal; 73.1% in the assay with UO-31 renal; 102% with TK-10 renal; 95.4% in the assay on ACHN renal. Besides, the growth was 78.9% with CAKI-1 renal; 96.4% with A498 renal; 106% in the assay on CCRF-CEM leukemia; 102% in the assay with MOLT-4 leukemia; 106% in the assay on SR leukemia; 98.5% with RPMI-8226 leukemia. The growth was 96.6% in the assay with OVCAR-8 ovarian; 86.8% in the assay with OVCAR-5 ovarian; 105% with OVCAR-4 ovarian; 93.4% with SK-OV-3 ovarian; 95.8% in the assay on IGROV1 ovarian; 90.7% in the assay on HS 578T breast. In addition, the growth with NCI/ADR-RES ovarian is 97.2%.

Consider `Cc1cccc([N+](=O)[O-])c1I`, for which the growth with SK-MEL-2 melanoma was 112%; in the assay on EKVX NSCLC, 95.4%; in the assay with SN12C renal, 107%; in the assay with UO-31 renal, 85.1%; in the assay on TK-10 renal, 113%; in the assay on ACHN renal, 105%. The growth in the assay with CAKI-1 renal was 100%; in the assay with A498 renal, 93%; with CCRF-CEM leukemia it was 87.2%; with MOLT-4 leukemia, 122%; in the assay with SR leukemia, 128%; in the assay on RPMI-8226 leukemia, 99.6%. For the same molecule, the growth in the assay with OVCAR-8 ovarian was 98.2%; in the assay on OVCAR-5 ovarian, 98.9%; in the assay with OVCAR-4 ovarian, 110%; in the assay with SK-OV-3 ovarian, 115%; in the assay with OVCAR-3 ovarian, 118%; with HS 578T breast, 113%. Besides, the growth with NCI/ADR-RES ovarian is 109%.

The values above are taken from PubChem BioAssay (NCI).
